# Calls of active or inactive are those of the source.
# How the values were obtained:
# Albumin (Bos taurus) = Albumin (Bos taurus) (UniProt P02769); assay: compounds binding labelled BSA control protein – biochemical, small-molecule microarray, Alexa647 label, 635/667 nm fluorescence, artefact control for SMM control protein annotation, profiling panel (AID 1118); conditions: BSA-A647 binding, fluorescence 635 nm, higher = more signal;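 also: score merges 667 nm emission intensity and signal-to-noise per printed compound spot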
# [1] = probe aXIP binding to arrayed compounds – biochemical, NeuroSMM set, 635/667 nm fluorescence, primary screen (AID 1119); conditions: small-molecule microarray, higher = more signal, called active from +8 up or from −8 down;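 also: probe is the protein aXip251-270 applied at 1 µg/mL to compound-printed slides; binding of probe to printed compounds measured as 667 nm fluorescence plus signal to noise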
# [2] = probe aNOTCH3 binding on compound microarray – biochemical, small-molecule microarray, 635/667 nm fluorescence, primary screen (AID 1120); conditions: higher = more signal;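 also: probe is a biotin-tagged antibody raised against NOTCH3 rather than NOTCH3 protein; score merges spot fluorescence near 667 nm with spot signal to noise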
# [3] = probe aNOTCH2 binding on compound microarray – biochemical, small-molecule microarray, 635/667 nm fluorescence, primary screen (AID 1121); conditions: higher = more signal;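 also: score merges feature fluorescence read at 667 nm with its signal to noise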
# [4] = biological target: Carbonic anhydrase 2 (Homo sapiens) (UniProt P00918); assay: compounds binding carbonic anhydrase 2 – biochemical, small-molecule microarray, Alexa647-labelled CAII, profiling panel (AID 1122); conditions: CAII-A647 binding fluorescence, higher = more signal
# [5] = COS7 lysate on small-molecule microarray, probe aHis, 635 nm (AID 1123); conditions: COS7 cell lysate, fluorescence, higher = more signal;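 also: z-score combines 667nm fluorescence intensity with signal-to-noise per printed compound spot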
# [6] = probe aLAP1 signal on lysate-treated microarray – cell lysate, small-molecule microarray, COS7 lysate, primary screen (AID 1124); conditions: probe aLAP1, fluorescence, higher = more signal;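 also: lysate comes from COS7 cells expressing LAP1 and is applied at 0.3 µg/mL; score merges spot fluorescence near 667 nm with signal-to-noise over triplicate slides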
# Sam68 (KHDRBS1) = assay: compounds binding KHDRBS1 protein – biochemical, small-molecule microarray, 635 nm fluorescence, primary screen (AID 1125); conditions: higher = more signal;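 also: score merges 667 nm channel intensity with signal to noise over triplicate slides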
# [7] = test system: Chordin-like protein 2 (CHRDL2); assay: compounds binding chordin-like 2 – biochemical, small-molecule microarray, 635 nm fluorescence, primary screen (AID 1126); conditions: fluorescence 635 nm, higher = more signal;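 also: printed compound slides probed with Chrdl2 protein at 4 µg/mL for 1 h at 4 C; score merges 667 nm emission intensity with signal to noise over three replicate slides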
# [8] = biological target: Concanavalin-A (Canavalia ensiformis) (UniProt P02866); assay: compounds binding concanavalin A lectin – biochemical, small-molecule microarray, Alexa647 label, 635 nm, artefact control for SMM control protein annotation, primary screen (AID 1127); conditions: ConA-A647 binding fluorescence, higher = more signal;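 also: z combines 667 nm emission intensity with signal-to-noise across three replicate slides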
# [9] = compounds binding Alexa647 anti-His antibody – biochemical, small-molecule microarray, 635 nm fluorescence, artefact control for SMM control protein annotation, primary screen (AID 1128); conditions: higher = more signal;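 also: score merges feature fluorescence with signal-to-noise for each printed compound spot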
# [10] = test system: Human papillomavirus type 1a E7 protein (residues 1-88); assay: HPV1a E7 small-molecule binders, primary screen, biochemical, small-molecule microarray, residues 1-88, 635 nm (AID 1129); conditions: small-molecule microarray binding, fluorescence 635 nm; higher = more signal
# [11] = biological target: Focal adhesion kinase 1 (Homo sapiens) (UniProt Q05397); assay: PTK2 protein binding on printed compound slides – biochemical, small-molecule microarray, 635/667 nm fluorescence, BSA, DTT, primary screen (AID 1130); conditions: 635 nm fluorescence, higher = more signal;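 also: composite of spot emission at 667 nm and signal to noise over triplicate slides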
# [12] = test system: Fibrinogen (Alexa647-labelled); assay: Alexa647-fibrinogen binding to printed small molecules – biochemical, small-molecule microarray, 635/667 nm fluorescence, artefact control for SMM control-protein annotation, profiling panel (AID 1131); conditions: fibrinogen-A647 binding fluorescence, higher = more signal;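 also: z-score merges 667 nm fluorescence with per-spot signal-to-noise over triplicate slides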
# [13] = biological target: Follistatin (Homo sapiens) (UniProt P19883); assay: FST protein binding to printed compounds – biochemical, small-molecule microarray, 635/667 nm fluorescence, primary screen (AID 1132); conditions: 635 nm fluorescence, higher = more signal
# [14] = biological target: Fibroblast growth factor 2 (Homo sapiens) (UniProt P09038); assay: basic fibroblast growth factor binding to printed compounds – biochemical, small-molecule microarray, 635/667 nm fluorescence, primary screen (AID 1133); conditions: FGF2, fluorescence 635/667, higher = more signal
# [15] = JC-1 mitochondrial potential readout, lung cancer cells – cell-based, A549, JC-1 fluorescence, basal, 24 h, 100 nL, profiling panel (AID 1138); conditions: higher = more signal;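 also: A549 lung adenocarcinoma cells under basal conditions with no added stimulus; test concentration not given here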
# Lefty1 = Lefty1 protein binding to printed compounds – biochemical, small-molecule microarray, 635/667 nm fluorescence, primary screen (AID 1139); conditions: fluorescence 635/667, higher = more signal
# [16] = test system: wheat germ agglutinin (Triticum aestivum), Alexa647-labelled; assay: Alexa647-WGA lectin binding to printed small molecules – biochemical, small-molecule microarray, 635/667 nm fluorescence, artefact control for SMM control-protein annotation, profiling panel (AID 1140); conditions: WGA-A647 binding, 635 nm fluorescence, higher = more signal;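 also: score merges 667 nm feature emission with signal to noise over triplicate slides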
# [17] = biological target: Luciferin 4-monooxygenase (Photinus pyralis) (UniProt P08659); assay: inhibition of purified Photinus pyralis luciferase – biochemical, luminescence, purified enzyme, 2006 set, primary screen (AID 1141); conditions: purified firefly luciferase, SteadyGlo luminescence, 30 min; higher = more signal, called active from +8 up or from −8 down;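 also: cell-free assay with purified firefly luciferase at 100 ng per well in PBS; test concentration not given here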
# Chain of Luciferin 4-monooxygenase (Photinus pyralis) (P08659 whole entry, looked up): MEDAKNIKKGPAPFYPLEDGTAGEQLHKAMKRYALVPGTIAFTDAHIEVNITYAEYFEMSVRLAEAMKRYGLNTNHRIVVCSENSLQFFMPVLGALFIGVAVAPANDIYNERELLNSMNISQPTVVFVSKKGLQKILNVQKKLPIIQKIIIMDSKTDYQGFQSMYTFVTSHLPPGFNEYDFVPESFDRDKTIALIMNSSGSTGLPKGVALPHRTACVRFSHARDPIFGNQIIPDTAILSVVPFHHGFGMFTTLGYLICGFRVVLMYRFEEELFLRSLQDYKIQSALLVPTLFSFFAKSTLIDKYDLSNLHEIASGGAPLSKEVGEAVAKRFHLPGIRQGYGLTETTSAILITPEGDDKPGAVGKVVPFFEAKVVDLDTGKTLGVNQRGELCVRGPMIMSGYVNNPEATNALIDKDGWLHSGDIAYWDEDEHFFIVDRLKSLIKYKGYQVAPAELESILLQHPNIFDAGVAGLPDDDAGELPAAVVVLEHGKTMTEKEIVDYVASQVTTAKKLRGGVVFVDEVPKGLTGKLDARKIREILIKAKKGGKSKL
# Chain of Concanavalin-A (Canavalia ensiformis) (P02866 whole entry, looked up): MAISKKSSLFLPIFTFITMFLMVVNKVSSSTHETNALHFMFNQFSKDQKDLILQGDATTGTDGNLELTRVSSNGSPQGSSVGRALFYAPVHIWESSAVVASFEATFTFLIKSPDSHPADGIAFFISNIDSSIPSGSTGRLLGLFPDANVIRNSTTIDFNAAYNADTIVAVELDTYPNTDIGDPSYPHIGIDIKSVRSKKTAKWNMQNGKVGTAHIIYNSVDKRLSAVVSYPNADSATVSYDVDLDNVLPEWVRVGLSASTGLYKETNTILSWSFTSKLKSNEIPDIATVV
# Chain of Follistatin (Homo sapiens) (P19883 whole entry, looked up): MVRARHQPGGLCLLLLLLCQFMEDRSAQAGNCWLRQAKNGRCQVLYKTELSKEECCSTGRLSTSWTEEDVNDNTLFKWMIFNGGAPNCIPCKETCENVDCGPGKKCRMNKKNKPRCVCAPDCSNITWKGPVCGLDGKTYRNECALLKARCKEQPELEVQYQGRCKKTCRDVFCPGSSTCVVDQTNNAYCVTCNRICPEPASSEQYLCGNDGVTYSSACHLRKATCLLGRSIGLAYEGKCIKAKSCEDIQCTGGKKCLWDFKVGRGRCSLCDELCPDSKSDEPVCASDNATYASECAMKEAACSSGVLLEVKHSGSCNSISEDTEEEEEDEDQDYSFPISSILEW
# Chain of Fibroblast growth factor 2 (Homo sapiens) (P09038 whole entry, looked up): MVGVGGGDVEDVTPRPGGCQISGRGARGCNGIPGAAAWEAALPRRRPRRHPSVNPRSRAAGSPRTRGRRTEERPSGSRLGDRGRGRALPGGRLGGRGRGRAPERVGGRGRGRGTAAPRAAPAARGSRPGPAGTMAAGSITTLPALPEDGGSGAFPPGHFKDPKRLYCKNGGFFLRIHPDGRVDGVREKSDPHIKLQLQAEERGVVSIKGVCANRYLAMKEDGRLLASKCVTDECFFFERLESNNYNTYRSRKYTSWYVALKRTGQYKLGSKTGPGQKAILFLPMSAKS
# Chain of Albumin (Bos taurus) (P02769 whole entry, looked up): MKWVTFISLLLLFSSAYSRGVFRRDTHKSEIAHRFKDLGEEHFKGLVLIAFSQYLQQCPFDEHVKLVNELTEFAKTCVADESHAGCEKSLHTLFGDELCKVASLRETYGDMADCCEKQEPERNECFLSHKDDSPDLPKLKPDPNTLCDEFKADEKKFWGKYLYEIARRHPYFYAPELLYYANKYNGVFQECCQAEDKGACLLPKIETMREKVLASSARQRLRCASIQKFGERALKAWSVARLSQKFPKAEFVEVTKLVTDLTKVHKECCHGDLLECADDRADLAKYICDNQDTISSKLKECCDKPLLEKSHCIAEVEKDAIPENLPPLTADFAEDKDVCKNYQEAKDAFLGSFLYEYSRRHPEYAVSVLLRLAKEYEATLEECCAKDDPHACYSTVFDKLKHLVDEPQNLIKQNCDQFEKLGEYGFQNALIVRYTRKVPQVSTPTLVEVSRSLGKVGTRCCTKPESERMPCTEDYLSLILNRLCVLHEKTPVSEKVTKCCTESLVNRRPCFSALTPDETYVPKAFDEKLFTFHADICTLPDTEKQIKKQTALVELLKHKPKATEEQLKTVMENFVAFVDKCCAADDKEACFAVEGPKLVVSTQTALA
# Chain of Focal adhesion kinase 1 (Homo sapiens) (Q05397 whole entry, looked up): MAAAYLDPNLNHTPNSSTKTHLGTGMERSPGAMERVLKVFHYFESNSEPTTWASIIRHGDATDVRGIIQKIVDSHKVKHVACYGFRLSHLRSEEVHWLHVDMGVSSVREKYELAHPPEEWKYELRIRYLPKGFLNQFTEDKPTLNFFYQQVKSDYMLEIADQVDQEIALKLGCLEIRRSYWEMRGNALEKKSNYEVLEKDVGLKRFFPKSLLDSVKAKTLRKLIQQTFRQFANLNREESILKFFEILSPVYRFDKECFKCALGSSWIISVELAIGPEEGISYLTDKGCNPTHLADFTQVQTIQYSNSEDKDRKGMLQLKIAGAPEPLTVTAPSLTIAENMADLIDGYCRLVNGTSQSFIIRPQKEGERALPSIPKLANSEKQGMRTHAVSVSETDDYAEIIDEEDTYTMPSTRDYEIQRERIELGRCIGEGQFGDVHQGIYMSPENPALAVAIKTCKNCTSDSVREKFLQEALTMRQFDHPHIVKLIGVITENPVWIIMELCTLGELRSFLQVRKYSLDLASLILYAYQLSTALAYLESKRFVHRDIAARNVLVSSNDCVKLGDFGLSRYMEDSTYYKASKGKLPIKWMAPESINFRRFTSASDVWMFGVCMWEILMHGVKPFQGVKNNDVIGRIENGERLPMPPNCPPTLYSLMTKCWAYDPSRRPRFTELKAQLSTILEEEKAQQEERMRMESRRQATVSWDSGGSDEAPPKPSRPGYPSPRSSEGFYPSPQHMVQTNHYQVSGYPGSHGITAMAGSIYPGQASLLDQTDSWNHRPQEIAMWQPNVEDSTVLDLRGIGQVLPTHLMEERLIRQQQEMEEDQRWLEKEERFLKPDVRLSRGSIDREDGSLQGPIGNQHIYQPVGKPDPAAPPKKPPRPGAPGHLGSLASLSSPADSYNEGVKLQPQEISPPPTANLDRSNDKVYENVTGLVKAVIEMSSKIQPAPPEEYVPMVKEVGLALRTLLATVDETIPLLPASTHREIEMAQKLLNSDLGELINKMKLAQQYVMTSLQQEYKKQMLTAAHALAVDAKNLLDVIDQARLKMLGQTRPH
SMILES,composite z-score (Albumin (Bos taurus)),composite Z-score [1],composite z-score [2],composite z-score [3],composite z-score [4],composite z-score [5],composite z-score [6],composite z-score (Sam68 (KHDRBS1)),composite z-score [7],composite z-score [8],composite z-score [9],composite z-score [10],composite z-score [11],composite z-score [12],composite z-score [13],composite z-score [14],z-score [15],composite z-score (Lefty1),composite z-score [16],z-score [17]
CC(C)C(CO)N1C(=O)[C@@H]2[C@H]3C(=O)OCC=C[C@H]3OC23C=CCN(C(C)C)C(=O)[C@@H]13 (stereo not given in full),-0.457,0.12 (inactive),-0.149,-0.14,-0.0147,-0.312,-0.313,0.239,0.292,-0.529,0.443,-0.349,0.0732,-0.841,0.405,-0.501,-0.654,0.433,-0.131,0.316 (inactive)
[N-]=[N+]=NCc1ccccc1C[C@@]1(C(=O)NCC(O)CO)N=C(c2ccc(OCCCO)cc2)O[C@@H]1c1ccccc1N=[N+]=[N-] (stereo not given in full),0.987,1.26 (inactive),0.318,-0.0814,0.69,3.14,0.791,1.31,-0.655,1.1,2.41,1.22,1.22,0.962,1.38,1.58,-0.043,-0.709,1.15,-3.13 (inactive)
CCCC#C[Si](O[C@H](CC)c1cn([C@H](CO)Cc2ccccc2)nn1)(C(C)C)C(C)C,0.868,-0.483 (inactive),-0.108,-0.0986,0.667,0.516,-0.126,0.838,0.322,0.632,0.236,0.842,0.249,0.892,0.963,0.344,0.175,0.41,0.0686,-0.453 (inactive)
COCCOC(=O)N1C(=O)[C@@]2(c3cc(C#CC4=CCCCC4)ccc31)[C@H](c1ccc(O)cc1)N1[C@H](c3ccccc3)[C@H](c3ccccc3)OC(=O)[C@H]1[C@@H]2C(N)=O,-0.353,0.544 (inactive),0.092,-0.253,0.331,1.16,0.45,1.01,0.71,1.06,0.711,1.08,0.334,0.644,1.32,1.57,-0.858,1.23,0.766,-1.37 (inactive)
COCC(=C=CC[C@H](O)c1ccccc1OCCO)C[C@H](O)c1cc(Cl)cc(Cl)c1O,0.384,2.26 (inactive),-0.0077,-0.115,0.351,0.834,0.478,1.24,-0.383,0.689,-0.058,0.914,0.469,0.974,0.888,1.59,-0.54,0.685,0.351,-1.28 (inactive)
Cc1ccc(S[C@]2(C(=O)NCCN3CCOCC3)CC(=O)N(Cc3ccccc3)[C@@H]2c2ccc(CO)cc2I)cc1,0.285,0.994 (inactive),-0.165,-0.14,0.667,1.43,0.202,-0.388,-1.59,-0.112,1.75,-0.104,0.217,-1.42,-0.422,-1.2,0.0777,-1.08,-0.592,0.4 (inactive)
COC(=O)[C@@]1(Cc2ccc(F)cc2)[C@H]2c3cc(C(=O)N(C)C)n(Cc4ccc(S(C)(=O)=O)cc4)c3C[C@H]2CN1C(=O)c1ccccc1,0.653,0.542 (inactive),-0.142,0.151,0.747,3.39,1.04,-0.181,-0.0016,0.518,0.904,0.941,1.16,1.01,0.158,0.0722,0.521,-0.224,0.766,0.202 (inactive)
COC(=O)[C@@]1(Cc2ccc(OC)cc2)[C@H]2c3cc(C(=O)N4CCCC4)n(Cc4ccsc4Br)c3C[C@H]2CN1C(=O)c1ccccc1,0.885,0.387 (inactive),0.527,-0.0677,0.877,2.83,0.0786,0.374,-0.91,0.496,0.198,1.12,0.565,-0.152,0.073,-0.88,-0.404,-0.402,0.604,-0.777 (inactive)
CCC(CC)C(O)C1C=CC2C(=O)N(C)C(=O)C2N1Nc1ccccc1 (stereo not given),0.333,-0.574 (inactive),0.149,-0.05,0.652,2.5,0.515,1.07,-0.237,1.2,1.02,1.08,0.43,0.964,0.895,-0.194,-0.513,0.434,1.1,-0.445 (inactive)
CN(C)CCCNC(=O)[C@@]1(c2ccc([N+](=O)[O-])cc2)CC(=O)N(C2CCCCC2)[C@@H]1c1ccc(CO)cc1I,-0.13,-0.75 (inactive),-0.128,-0.124,0.397,1.7,0.742,1.34,0.096,1.15,1.48,1.23,0.634,0.62,0.336,0.225,-2.36,0.0773,0.701,-0.907 (inactive)
O=C1OCCC/C=C\[C@H]2OC34C=CCN(c5ccc6ccccc6c5)C(=O)[C@H]3N(CCCCCCO)C(=O)[C@@H]4C12 (stereo not given in full),0.0499,0.611 (inactive),-0.256,-0.163,0.946,-0.0749,0.978,-0.468,-1.65,-0.83,1.79,0.124,-0.29,-1.74,-0.179,-0.943,1.74,-0.159,-0.0279,-1.47 (inactive)

# Source: PubChem BioAssay
